The results in this text go back to PubChem BioAssay.

Results filed as inconclusive are left out. For some of these results: Entries with a potency or affinity are not part of this list. Active and inactive are the calls of the source.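 Rule for the calls, unless noted: active = compounds killing one labelled cell type while sparing the other, by normalised counts and ratio limits, not self-fluorescent; inactive = the rest.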

The nature of assay [1]: EMT-state selective cytotoxicity in co-culture – imaging, PC-3E GFP, TEM4-18 mCherry, primary screen (AID 1345086).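 For all read-outs here: cells exposed to compound for 72 h before imaging.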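 For red/green cell ratio (normalised): normalised mesenchymal count divided by normalised epithelial count so high means epithelial killing.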 The conditions noted are these: PC-3E GFP / TEM4-18 mCherry co-culture, imaging cell counts, at 1 µM; for red/green cell ratio (normalised): actives lie on both sides, counts scaled to control wells, 1 = unselective.
For assay [2], the target named is Mitogen-activated protein kinase 7 (Homo sapiens) (UniProt Q13164). As to the kind of experiment: Gal4-ERK5 driven luciferase induction – cell-based, HTS, primary screen (AID 1508626;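 active = luciferase signal above three times the same-plate solvent-only control wells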;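 note: luciferase driven by Gal4-ERK5 fusion binding five Gal4 sites before minimal TATA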). The conditions noted are these: HeLa Gal4-ERK5 transactivation, 18 h, at 5 µM, stronger effect = higher value.
A short description of assay [3]: blockers of polyQ-driven CASP3 activation – cell-based (AID 1583). The conditions noted are these: polyglutamine-induced caspase-3 activation, cell assay; stronger effect = higher value;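 tested at 10 µM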.
Assay [4] is described as follows: yeast 75Q aggregation reduction – 75Q-TubU reporter (AID 1593). The conditions noted are these: Yeast 75Q polyglutamine aggregation reporter.
Assay [5] in a line: restoration of touch response, mutant HTT neurons – whole organism, C. elegans mechanosensory neurons, N-terminal huntingtin (AID 1599). The conditions noted are these: C. elegans polyQ-huntingtin mechanosensory neurons, stronger effect = higher value.
Assay [6] can be described thus: blockers of cytochrome c efflux from mitochondria – biochemical, purified mitochondria (AID 1603).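 Note: mouse liver mitochondria challenged with calcium chloride; signal normalized to the plate average as 100%.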 The following applies: stronger effect = lower value.
Assay [7] in a line: polyglutamine aggregate formation blockers (AID 1604). The following applies: polyglutamine-induced protein aggregation inhibition assay; stronger effect = higher value; tested at 2.5 µM.
A short description of assay [8]: rescue of PC12 cells from polyQ htt toxicity – LDH release (AID 1610). The conditions noted are these: PC12 mutant huntingtin toxicity, final LDH at 4 uM, stronger effect = lower value.
Assay [9] is described as follows: glutamate transport activators, MN-1 cells, MN-1 cell line (AID 1612).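 Note: tested at 1 µM final; 0% = mean of DMSO vehicle wells on each plate; positive means more glutamate uptake than control and negative means less.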 The following applies: MN-1 motor neuron cells, stronger effect = higher value.
Assay [10] can be described thus: 75Q-TubH aggregate inhibition, S. cerevisiae, yeast (AID 1616). The following applies: S. cerevisiae 75Q-TubH polyglutamine aggregation suppression; stronger effect = higher value.
Assay [11] addresses NAD(+) hydrolase SARM1 (Homo sapiens) (UniProt Q6SZW1). The assay is described as follows: blocking NAD cleavage by SARM1 SAM-TIR – cell lysate, NAD-Glo luminescence (AID 1508614;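 active = compound whose remaining NAD level is above about 45 nM, limit read from the data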;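 note: higher remaining NAD means stronger inhibition of SARM1 NADase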). The conditions noted are these: SAM-TIR HEK293T lysate NADase, at 1 µM, stronger effect = higher value.
The nature of assay [12]: GFP-Q80 aggregate reduction, neuronal-like cells, cell-based, NGF-treated PC12, GFPQ80 (AID 1614).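 Note: lower means fewer inclusions and 0 means no inclusions at all.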 The following applies: PC12 NGF-treated GFP-polyQ80 inclusion reduction.
Assay [13] can be described thus: glutamate excitotoxicity neuroprotectants – cell-based, TUNEL DNA degradation staining, MNGlu (AID 1594; call rule not given here). The following applies: motor neurons, glutamate-induced death, at 1 µM, stronger effect = higher value.
Assay [14] can be described thus: P. berghei load reduction in hepatocytes – cell-based, HepG2, luciferase luminescence, HepG2 viability, primary screen (AID 624349; in the data active = parasite load remaining mostly below about 12%, no sharp cut-off; inactive = mostly above about 10%;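 note: 100% = mean of DMSO negative control wells on the same plate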). The conditions noted are these: P. berghei liver stage in HepG2, luciferase luminescence, concentration not given here; parasite load remaining: stronger effect = lower value; viability: measured here: HepG2 viability without parasites.
[15] abbreviates: measured here: epithelial PC-3E GFP cell survival.
[16] abbreviates: measured here: mesenchymal TEM4-18 mCherry cell survival.

Chain of NAD(+) hydrolase SARM1 (Homo sapiens) (Q6SZW1 whole entry, looked up): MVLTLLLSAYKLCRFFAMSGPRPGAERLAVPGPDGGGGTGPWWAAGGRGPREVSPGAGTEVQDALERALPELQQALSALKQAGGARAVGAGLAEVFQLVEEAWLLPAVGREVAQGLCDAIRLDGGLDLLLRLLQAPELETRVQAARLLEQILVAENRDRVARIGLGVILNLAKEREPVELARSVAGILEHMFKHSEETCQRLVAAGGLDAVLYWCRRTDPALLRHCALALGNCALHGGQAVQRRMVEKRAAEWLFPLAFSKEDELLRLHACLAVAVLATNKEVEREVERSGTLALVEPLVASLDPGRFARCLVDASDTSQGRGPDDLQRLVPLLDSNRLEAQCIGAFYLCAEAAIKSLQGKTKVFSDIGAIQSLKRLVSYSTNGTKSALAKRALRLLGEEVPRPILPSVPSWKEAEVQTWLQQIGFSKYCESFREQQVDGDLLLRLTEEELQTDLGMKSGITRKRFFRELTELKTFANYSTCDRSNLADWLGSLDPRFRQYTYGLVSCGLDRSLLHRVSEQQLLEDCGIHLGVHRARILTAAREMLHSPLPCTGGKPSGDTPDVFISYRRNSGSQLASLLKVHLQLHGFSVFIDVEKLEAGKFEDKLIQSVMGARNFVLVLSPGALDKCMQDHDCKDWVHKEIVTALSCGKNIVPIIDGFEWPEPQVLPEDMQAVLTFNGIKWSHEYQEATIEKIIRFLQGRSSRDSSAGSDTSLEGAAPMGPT
Chain of Mitogen-activated protein kinase 7 (Homo sapiens) (Q13164 whole entry, looked up, the tested form may be a part): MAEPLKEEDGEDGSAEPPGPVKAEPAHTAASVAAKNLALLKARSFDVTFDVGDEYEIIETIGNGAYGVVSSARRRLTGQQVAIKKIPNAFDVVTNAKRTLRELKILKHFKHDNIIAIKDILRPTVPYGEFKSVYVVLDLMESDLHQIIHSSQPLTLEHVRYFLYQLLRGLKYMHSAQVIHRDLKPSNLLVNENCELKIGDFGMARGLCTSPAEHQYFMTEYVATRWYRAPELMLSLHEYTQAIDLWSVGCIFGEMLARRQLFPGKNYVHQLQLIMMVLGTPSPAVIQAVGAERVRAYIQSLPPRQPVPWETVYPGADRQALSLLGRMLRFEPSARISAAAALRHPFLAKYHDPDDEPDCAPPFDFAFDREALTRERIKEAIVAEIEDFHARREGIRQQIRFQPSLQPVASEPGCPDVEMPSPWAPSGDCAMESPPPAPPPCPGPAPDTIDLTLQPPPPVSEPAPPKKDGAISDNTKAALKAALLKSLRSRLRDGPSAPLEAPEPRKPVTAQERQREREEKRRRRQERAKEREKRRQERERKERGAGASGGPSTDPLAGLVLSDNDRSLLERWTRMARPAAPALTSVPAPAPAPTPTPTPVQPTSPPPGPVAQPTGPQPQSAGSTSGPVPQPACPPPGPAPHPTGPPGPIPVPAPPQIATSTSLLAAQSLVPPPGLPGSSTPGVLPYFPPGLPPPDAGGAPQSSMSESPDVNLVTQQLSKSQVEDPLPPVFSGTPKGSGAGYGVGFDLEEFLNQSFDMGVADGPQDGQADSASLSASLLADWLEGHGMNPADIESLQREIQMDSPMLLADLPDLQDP

Turning to `COc1cc(OC)c2c(=O)c(O)c(-c3ccc(OC)c(OC)c3)oc2c1`, the red/green cell ratio (normalised) in [1] was 0.83 (inactive). The normalised cell number in assay [1] (setting [15]) turned out to be 1.23; in [1] (setting [16]), 1.02. Also, in assay [2], the luciferase signal was 64 AU (inactive).
Taken in the same sequence, the figures for `CCCCCCCCCCCCCCCC(=O)OCC(O)CO` (stereo unspecified) were 0.84 (inactive), 1.14, 0.96 and 72 AU (inactive).
Taken in the same sequence, the figures for `CC(=O)O[C@@H]1CC[C@@]2(C)C(CC[C@]3(C)C2CC=C2C4CC(C)(C)CC[C@]4(C(=O)O)CC[C@]23C)C1(C)C` (stereo partly specified) were 0.84 (inactive), 1.04, 0.87 and 44 AU (inactive).
Taken in the same sequence, the figures for `COc1cc(OC)c(C(C)=O)c(O)c1C` were 0.96 (inactive), 0.98, 0.94 and 32 AU (inactive).
`O=c1cc(-c2ccccc2O)oc2cc(O)ccc12`: the red/green cell ratio (normalised) in [1] is 1 (inactive). The normalised cell number in assay [1] (setting [15]) and in assay [1] (setting [16]) was 0.97 throughout. In [2], the luciferase signal was 112 AU (inactive).
As for `COc1cc(O)c(C(=O)/C=C/c2ccc(O)c(OC)c2)c(OC)c1`, in [1], the red/green cell ratio (normalised) was 0.93 (inactive). Moreover, the results for the normalised cell number in assay [1] (setting [15]) and in assay [1] (setting [16]) were 1.1 and 1.02, respectively. The luciferase signal in assay [2] was 60 AU (inactive).
In the same order, the values of `CC(=O)O[C@@H]1CC2C(C)(C)C(=O)C3OC3[C@]2(C)C2CC[C@@]3(C)[C@H](c4ccoc4)OC(=O)C4OC43[C@@]21C` (stereo partly specified) are 1.04 (inactive), 1.01, 1.05 and 4 AU (inactive).
Taken in the same sequence, the figures for `COc1ccc2c(c1)O[C@H]1c3ccc(OC)cc3OC[C@@H]21` were 1.06 (inactive), 1, 1.07 and 68 AU (inactive).
For the compound `CC(=O)O[C@H]1C[C@@H](O)C(C)(C)C2C[C@@H](OC(C)=O)[C@]3(C)C(CC[C@@]4(C)[C@H](c5ccoc5)OC(=O)C5OC543)[C@]21C` (stereo partly specified), the red/green cell ratio (normalised) in [1] is 0.84 (inactive). Further, the normalised cell number in assay [1] (setting [15]) is 0.84; in assay [1] (setting [16]) it was 0.7. In assay [2], the luciferase signal was 40 AU (inactive).
In the case of `OCC(S)CS` (stereo unspecified), in [3], the inhibition turned out to be 11.1%. The score in assay [4] is -0.34. The compound also displayed a rescue above control in assay [5] of 28.1. In addition, the cytochrome c release ratio in [6] is 0.92. In assay [7], this compound showed an inhibition of aggregation of 68.7%. For the same compound, the normalised LDH release in assay [8] worked out at 0.667. In assay [9], the glutamate uptake change was found to be 23.2%. Also, the aggregation suppression score in assay [10] was -0.815. Besides, in [1], the red/green cell ratio (normalised) is 1.01 (inactive). Moreover, the normalised cell number in assay [1] (setting [15]) turned out to be 0.72; in assay [1] (setting [16]), 0.73. In addition, the remaining NAD in assay [11] was 10 nM (inactive). The luciferase signal in assay [2] is 92 AU (inactive).
As for `CNC(C)[C@@H]1CC[C@@H](N)[C@@H](OC2[C@@H](N)C[C@@H](N)[C@H](OC3OC[C@](C)(O)[C@H](NC)[C@H]3O)[C@H]2O)O1` (stereo partly specified), in assay [3], the inhibition was -0.7%. Moreover, in assay [4], the score was determined as 1.63. In assay [5], the rescue above control is -1.8. Further, the cytochrome c release ratio in [6] is 2.33. The compound further displayed an inhibition of aggregation in assay [7] of 66.7%. Also, the glutamate uptake change in [9] worked out at 1.4%. Besides, in assay [12], the inclusion score is 2. The compound also displayed an aggregation suppression score in [10] of 1.62. Moreover, the red/green cell ratio (normalised) in assay [1] is 1.29 (inactive). Besides, the normalised cell number in assay [1] (setting [15]) was 1.02; in assay [1] (setting [16]), 1.32. In assay [11], the remaining NAD is 10 nM (inactive). For the same compound, in assay [2], the luciferase signal was 28 AU (inactive).
Take `C#CCCCCCCCCCCCc1ccco1`: the red/green cell ratio (normalised) in assay [1] is 0.97 (inactive). Moreover, the normalised cell number in assay [1] (setting [15]) came out at 1.01; in [1] (setting [16]), 0.98. Further, the luciferase signal in assay [2] was 148 AU (inactive).
Taken in the same sequence, the figures for `Cc1cc(O)c(C=O)c2c1C(=O)Oc1c(COC(=O)/C=C/C(=O)O)c(O)c(C(=O)O)c(C)c1O2` were 1.12 (inactive), 1.12, 1.25 and 16 AU (inactive).
Turning to `CC(=O)O[C@H]1CC[C@@]2(C)C(C[C@@H](OC(C)=O)[C@@]3(C)C4=CC(=O)O[C@@H](c5ccoc5)[C@]4(C)CCC23)C1(C)C` (stereo partly specified), the red/green cell ratio (normalised) in assay [1] is 0.88 (inactive). For the same compound, the normalised cell number stood at 0.93 in assay [1] (setting [15]) and 0.82 in assay [1] (setting [16]). The luciferase signal in assay [2] is 28 AU (inactive).
With `Nc1ccc(C(=O)O)c(O)c1` (tested in a mixture with another compound), the inhibition in [3] is -9.55%. Further, the score in assay [4] turned out to be 1.25. For the same compound, in assay [13], the protection was 60% (active). The compound also displayed a rescue above control in [5] of -2.24. Besides, the cytochrome c release ratio in assay [6] was 0.96. The inhibition of aggregation in assay [7] was found to be 69%. The glutamate uptake change in [9] was -12.2%. Also, the inclusion score in assay [12] stood at 2. Besides, in assay [10], the aggregation suppression score came out at 1.1. The parasite load remaining in assay [14] is 155% (inactive). Further, the viability in [14] was 85.3%. The red/green cell ratio (normalised) in [1] was 0.93 (inactive). Further, the normalised cell number was 1.14 in assay [1] (setting [15]) and 1.06 in assay [1] (setting [16]). The remaining NAD in [11] was 10 nM (inactive).
As for `C=C[C@@]1(C)CC(=O)[C@@]2(O)[C@](C)(O1)[C@@H](O)[C@@H](O)C1C(C)(C)CC[C@H](O)[C@@]12C` (stereo partly specified), the red/green cell ratio (normalised) in [1] was 1.15 (inactive). In addition, the normalised cell number in [1] (setting [15]) came out at 0.91; in [1] (setting [16]), 1.05. In assay [2], the luciferase signal was 80 AU (inactive).
Turning to `CC(=O)O[C@@H]1CC2C(C)(C)[C@H](O)C=C[C@]2(C)C2CC[C@@]3(C)[C@H](c4ccoc4)OC(=O)C4OC43[C@@]21C` (stereo partly specified), the red/green cell ratio (normalised) in [1] was 1.02 (inactive). In addition, the values for the normalised cell number in assay [1] (setting [15]) and in assay [1] (setting [16]) were 1.17 and 1.19, respectively. Further, the luciferase signal in assay [2] is 56 AU (inactive).
For the compound `CC1(C)CC[C@]2(C(=O)O)CC[C@]3(C)C(=CCC4[C@@]5(C)CC[C@@H](O)C(C)(C)C5CC[C@]43C)C2C1` (stereo partly specified), the red/green cell ratio (normalised) in assay [1] is 1 (inactive). Besides, the normalised cell number in assay [1] (setting [15]) was found to be 0.94; in assay [1] (setting [16]), 0.95. Moreover, in [2], the luciferase signal is 16 AU (inactive).
In the same order, the values of `COc1ccc(/C=C/C(=O)c2ccc(O)cc2O)cc1` are 1.07 (inactive), 0.93, 0.99 and 100 AU (inactive).
Taken in the same sequence, the figures for `CC(=O)Oc1cc(C)c2c(c1C(OC(C)=O)OC(C)=O)Oc1c(c(C)c(OC(C)=O)c3c1C(OC(C)=O)OC3=O)OC2=O` (stereo unspecified) were 0.89 (inactive), 1.03, 0.92 and 124 AU (inactive).
Consider `CC(=O)O[C@H]1CC[C@@]2(C)C(C[C@@H](OC(C)=O)[C@]3(C)C2CC[C@@]2(C)[C@H](c4ccoc4)OC(=O)[C@H]4O[C@]423)C1(C)C` (stereo partly specified), for which, in assay [1], the red/green cell ratio (normalised) was 1.12 (inactive). The normalised cell number in assay [1] (setting [15]) worked out at 1; in [1] (setting [16]), 1.12. Moreover, the luciferase signal in assay [2] was 60 AU (inactive).
In the same order, the values of `COc1ccc(-c2coc3c(O)c(O)c(OC)cc3c2=O)cc1` are 0.97 (inactive), 1.12, 1.09 and 88 AU (inactive).
Consider `O=C(/C=C/c1ccc(O)cc1)c1ccccc1O`, for which the red/green cell ratio (normalised) in assay [1] is 0.93 (inactive). For the same compound, the values for the normalised cell number in assay [1] (setting [15]) and in assay [1] (setting [16]) were 1.02 and 0.94, respectively. For the same compound, the luciferase signal in assay [2] is 96 AU (inactive).
